Assay results from PubChem BioAssay.
Activity calls are given as the source filed them. Unless noted, no rule for the calls is given here.

Experiments:
[1] = HepG2 liver cancer cell viability effects, profiling panel, resazurin fluorescence, 24 h, PK04 Diversity Set (AID 1172); conditions: higher = more signal
[2] = basal S. cerevisiae growth modulation, no modifier, primary screen, OD600, strain BY4716, 24 h, basal condition (AID 1173); conditions: OD600, 24 h, higher = more signal, called active from +8 up or from −8 down
[3] = MM1S myeloma cell viability, profiling panel, resazurin fluorescence, basal, 24 h, PK04 Diversity Set (AID 1174); conditions: higher = more signal, called active from +8 up or from −8 down;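 also: MM1S multiple myeloma cell line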
[4] = target: Dihydroorotate dehydrogenase (quinone), mitochondrial (Plasmodium falciparum (isolate 3D7)) (UniProt Q08210); test: PfDHODH enzyme inhibitors, primary screen, biochemical, C-terminal His tag, absorbance 600 nm (AID 1175); conditions: DCIP absorbance 600 nm, higher = more signal, called active from +8 up or from −8 down;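 also: recombinant parasite enzyme with a five histidine tag at its C terminus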
Chain of Dihydroorotate dehydrogenase (quinone), mitochondrial (Plasmodium falciparum (isolate 3D7)) (Q08210 whole entry, looked up): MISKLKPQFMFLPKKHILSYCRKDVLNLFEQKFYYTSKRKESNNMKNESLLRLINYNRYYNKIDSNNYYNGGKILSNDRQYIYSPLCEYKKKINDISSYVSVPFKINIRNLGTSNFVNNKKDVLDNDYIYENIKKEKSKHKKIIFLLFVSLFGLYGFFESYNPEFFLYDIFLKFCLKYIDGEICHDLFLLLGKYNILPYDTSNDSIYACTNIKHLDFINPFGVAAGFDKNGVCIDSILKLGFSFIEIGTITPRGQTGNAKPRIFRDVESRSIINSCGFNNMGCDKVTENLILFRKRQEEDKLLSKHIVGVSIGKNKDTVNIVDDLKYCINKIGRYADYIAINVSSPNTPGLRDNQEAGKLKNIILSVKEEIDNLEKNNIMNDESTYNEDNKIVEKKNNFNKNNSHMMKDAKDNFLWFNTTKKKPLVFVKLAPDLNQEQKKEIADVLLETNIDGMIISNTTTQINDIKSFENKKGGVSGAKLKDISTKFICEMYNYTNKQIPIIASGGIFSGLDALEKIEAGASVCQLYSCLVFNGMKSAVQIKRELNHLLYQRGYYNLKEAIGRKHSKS

[5] = P. aeruginosa biofilm formation inhibitors, primary screen, strain PAO1, LB-PBS medium, absorbance 600 nm (AID 1176); conditions: P. aeruginosa PAO1 growth/biofilm, A600, 12 h; higher = more signal
[6] = S. cerevisiae RM11-1a growth modifiers, primary screen, strain RM11-1a, OD600, basal, 24 h (AID 1177); conditions: OD600, 24 h, higher = more signal, called active from +8 up or from −8 down;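 also: cultures grown under basal conditions with no added stressor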
[7] = E. coli acrAB mutant growth effects, primary screen, E. coli filamentation inducers, strain DRC39, OD650, 24 h (AID 1178); conditions: higher = more signal, called active from +8 up or from −8 down;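 also: growth measured as culture turbidity by optical density at 650 nm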
[8] = E. coli acrAB mutant growth effects, primary screen, E. coli filamentation inducers, strain DRC39, OD650, 48 h (AID 1179);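 also: screen aims at cell division blockers that make cells filament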; conditions: E. coli DRC39 delta-acrAB growth, higher = more signal, called active from +8 up or from −8 down
[9] = RPMI8226 myeloma cell viability, profiling panel, resazurin fluorescence, basal, 24 h, PK04 Diversity Set (AID 1180); conditions: higher = more signal;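 also: RPMI8826 multiple myeloma cell line at 5000 cells per well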
[10] = target: E3 ubiquitin-protein ligase XIAP (Homo sapiens) (UniProt P98170); test: XIAP binders, primary screen, biophysical, small-molecule microarray, fluorescence 635 nm (AID 1181); conditions: small-molecule microarray binding, higher = more signal;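 also: score merges 667 nm emission and signal to noise over triplicate slides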
Chain of E3 ubiquitin-protein ligase XIAP (Homo sapiens) (P98170 whole entry, looked up): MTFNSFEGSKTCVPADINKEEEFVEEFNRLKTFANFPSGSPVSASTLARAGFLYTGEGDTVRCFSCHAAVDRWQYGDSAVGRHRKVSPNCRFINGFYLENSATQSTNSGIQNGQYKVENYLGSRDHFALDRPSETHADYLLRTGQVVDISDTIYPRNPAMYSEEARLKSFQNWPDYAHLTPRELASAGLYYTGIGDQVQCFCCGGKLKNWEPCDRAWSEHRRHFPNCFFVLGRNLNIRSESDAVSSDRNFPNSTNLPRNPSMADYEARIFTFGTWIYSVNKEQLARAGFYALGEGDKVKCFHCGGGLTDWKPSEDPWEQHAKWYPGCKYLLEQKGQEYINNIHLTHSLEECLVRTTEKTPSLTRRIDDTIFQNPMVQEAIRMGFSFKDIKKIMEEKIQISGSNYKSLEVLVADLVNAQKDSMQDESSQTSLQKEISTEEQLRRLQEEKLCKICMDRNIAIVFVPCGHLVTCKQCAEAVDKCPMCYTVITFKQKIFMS

[11] = test system: XIP peptide (Xip251-270) binding; test: small-molecule binders of XIP peptide, primary screen, biochemical, small-molecule microarray, fluorescence 635/667 nm, 0.1 µg/mL protein (AID 1182); conditions: fluorescent protein binding, 635 nm, higher = more signal, called active from +8 up or from −8 down
XIP peptide (Xip251-270) = test: small-molecule binders of XIP peptide, primary screen, biochemical, small-molecule microarray, fluorescence 635/667 nm, 0.5 µg/mL protein (AID 1183); conditions: small-molecule microarray binding, fluorescence 635 nm; higher = more signal
[12] = Plasmodium falciparum growth inhibition, primary screen, strain 3D7, DAPI fluorescence, 100 nL (AID 1184);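 also: parasites grown inside human red blood cells in medium with human serum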; conditions: P. falciparum 3D7 growth, 3 d, higher = more signal
[13] = target: Homeobox protein Hox-A13 (Mus musculus) (UniProt Q62424); test: inhibitors of HoxA13-DNA binding, primary screen, biochemical, fluorescence polarization, labeled oligonucleotide (AID 1185); conditions: 15 min, higher = more signal, called active from +8 up or from −8 down
Chain of Homeobox protein Hox-A13 (Mus musculus) (Q62424 whole entry, looked up): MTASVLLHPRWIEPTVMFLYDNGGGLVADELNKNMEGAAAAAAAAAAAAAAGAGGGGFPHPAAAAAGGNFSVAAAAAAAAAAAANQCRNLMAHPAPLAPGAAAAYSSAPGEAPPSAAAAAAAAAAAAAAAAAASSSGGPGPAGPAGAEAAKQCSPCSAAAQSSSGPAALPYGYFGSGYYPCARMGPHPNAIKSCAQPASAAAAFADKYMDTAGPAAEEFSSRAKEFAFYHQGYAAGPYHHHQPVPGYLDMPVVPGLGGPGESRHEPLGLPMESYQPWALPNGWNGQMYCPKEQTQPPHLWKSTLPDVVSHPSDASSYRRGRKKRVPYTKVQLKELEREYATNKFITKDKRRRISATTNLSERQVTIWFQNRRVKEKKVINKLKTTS

[14] = inhibitors of hydroxyurea-induced Chk1 phosphorylation, primary screen, imaging, HeLa, phospho-Chk1 antibody, percent positive cells (AID 1186); conditions: hydroxyurea-induced phospho-Chk1 immunofluorescence imaging, higher = more signal
[15] = inhibitors of hydroxyurea-induced Chk1 phosphorylation, primary screen, imaging, HeLa, phospho-Chk1 nuclear intensity (AID 1187); conditions: hydroxyurea-induced phospho-Chk1 immunofluorescence imaging, higher = more signal

Row | Structure (SMILES) | z-score [1] | z-score [2] | z-score [3] | composite z-score [4] | z-score [5] | z-score [6] | z-score [7] | z-score [8] | z-score [9] | composite z-score [10] | composite z-score [11] | composite z-score (XIP peptide (Xip251-270)) | z-score [12] | z-score [13] | z-score [14] | z-score [15]
1 | CCOC(=O)C1=CC[C@@H](c2ccccc2)N(S(=O)(=O)c2ccc(C)cc2)[C@H]1C(=O)OCC | -0.0229 | 1.45 (inactive) | -0.424 (inactive) | -0.103 (inactive) | -0.0196 (inactive) | 0.482 (inactive) | -0.0018 (inactive) | 0.237 (inactive) | -0.904 | -0.052 | 0.414 (inactive) | -0.404 | -0.799 | -5.23 (inactive) | 0.0256 (inactive) | -0.831 (inactive)
2 | CN(C)CCCNC(=O)[C@@]1(Cc2ccccc2I)c2ccccc2C(=O)N(Cc2ccccc2C(F)(F)F)[C@H]1c1ccc(CO)cc1 | -6.04 | -6.8 (inactive) | -7.53 (inactive) | 0.35 (inactive) | 0.0993 (inactive) | 0.653 (inactive) | -0.299 (inactive) | 0.247 (inactive) | -4.01 | -0.288 | 0.165 (inactive) | 0.514 | -1.83 | -2.47 (inactive) | -0.239 (inactive) | -0.347 (inactive)
3 | C=C(CCCC)/C(=C/C[C@H](OC(C)=O)c1ccc(CO)o1)c1cnc2ccccc2c1 | -0.0826 | -0.143 (inactive) | -0.735 (inactive) | -6.03 (inactive) | 1.58 (inactive) | 1.66 (inactive) | 0.18 (inactive) | 0.284 (inactive) | 0.137 | 0.0426 | 0.0563 (inactive) | 0.515 | -0.867 | -5.74 (inactive) | 0.0298 (inactive) | -0.0373 (inactive)
4 | CCCCCN1CC=CC23O[C@@H]4/C=C\CCCOC(=O)C4[C@H]2C(=O)N(CCCCCCO)[C@@H]3C1=O (stereo partly drawn) | 0.239 | -2.73 (inactive) | 0.972 (inactive) | -2.25 (inactive) | 1.45 (inactive) | -3.12 (inactive) | 0.758 (inactive) | 0.868 (inactive) | 1.42 | 0.147 | 0.403 (inactive) | -0.0516 | -1.13 | -5.27 (inactive) | -0.792 (inactive) | -0.702 (inactive)
5 | COC(=O)C[C@H]1O[C@]2(C(=O)N(Cc3ccccc3)c3ccc(NC(C)=O)cc32)[C@@H](C)[C@@H]1[Si](C)(C)c1ccc(OC)cc1 | -1.11 | 0.457 (inactive) | -1.33 (inactive) | 1.45 (inactive) | -0.602 (inactive) | 0.952 (inactive) | -0.871 (inactive) | -0.69 (inactive) | -0.681 | -0.227 | 0.337 (inactive) | 0.27 | -3.05 | -3.04 (inactive) | 0.918 (inactive) | 0.536 (inactive)
6 | O=C1c2ccccc2[C@@]2(Cc3ccccc3N(Cc3ccccc3)C2=O)[C@H](c2ccc(CO)cc2)N1C1CCCCC1 | 0.281 | 1.61 (inactive) | -0.242 (inactive) | -11.6 (active) | 0.407 (inactive) | 1.57 (inactive) | 0.281 (inactive) | 0.256 (inactive) | -0.0776 | -0.239 | -0.204 (inactive) | 0.299 | -0.0438 | -1.21 (inactive) | 0.0191 (inactive) | 0.359 (inactive)
7 | CO[C@H]1O[C@H](CO)[C@@H](OC(=O)Nc2ccc(Oc3ccccc3)cc2)[C@H](OC(=O)Nc2ccccc2)[C@H]1OC(=O)Nc1ccccc1 | -2.18 | -0.494 (inactive) | -2.36 (inactive) | -0.996 (inactive) | 1.97 (inactive) | 2.67 (inactive) | 1.57 (inactive) | 0.561 (inactive) | -2.48 | 0.0668 | 1.21 (inactive) | 0.916 | -2.21 | -1.38 (inactive) | -0.444 (inactive) | -0.307 (inactive)
8 | O=C(OCCF)C1=CCC(c2cccc(Cl)c2)O1 (stereo not drawn) | -0.185 | -2.59 (inactive) | 0.0509 (inactive) | -1.71 (inactive) | -0.212 (inactive) | -1.56 (inactive) | -0.18 (inactive) | 0.443 (inactive) | 0.122 | 0.0176 | -0.131 (inactive) | 0.0075 | 0.65 | -0.701 (inactive) | 0.0006 (inactive) | 0.215 (inactive)
9 | CCCCC=C[C@@H](NC(=O)c1cccs1)c1ccccc1 | 0.327 | 0.822 (inactive) | -0.321 (inactive) | 0.0375 (inactive) | 0.191 (inactive) | 1 (inactive) | 0.659 (inactive) | 0.955 (inactive) | -1.95 | -0.0426 | -0.0837 (inactive) | -0.513 | -0.414 | -3.05 (inactive) | -0.483 (inactive) | -0.695 (inactive)
10 | O=C1O[C@@H](c2ccccc2)[C@@H](c2ccccc2)N2[C@@H](c3ccc(O)cc3)[C@]3(C(=O)Nc4ccc(C#CC5=CCCCC5)cc43)[C@@H](C(=O)O)[C@H]12 | 1.46 | -4.6 (inactive) | 1.23 (inactive) | -2.56 (inactive) | 2.85 (inactive) | -2.61 (inactive) | 0.661 (inactive) | 1.32 (inactive) | 1.02 | 0.332 | 1.53 (inactive) | 0.327 | 0.202 | -5.46 (inactive) | -0.0372 (inactive) | 0.277 (inactive)
11 | COc1ccc(C(O)C2C=CC3C(=O)N(c4ccccc4)C(=O)C3N2Nc2ccc([N+](=O)[O-])cc2)cc1OCc1ccccc1 (stereo not drawn) | -0.46 | 0.948 (inactive) | -0.644 (inactive) | 0.323 (inactive) | 2.14 (inactive) | -0.384 (inactive) | -0.908 (inactive) | -0.337 (inactive) | -0.839 | -0.0655 | 0.522 (inactive) | 0.891 | -0.303 | -1.46 (inactive) | -0.105 (inactive) | -1.67 (inactive)
12 | C=CC[C@]1(C(=O)N2CCOCC2)N=C(c2ccc(OCCCO)cc2)O[C@H]1c1ccccc1 | 0.318 | -1.4 (inactive) | -0.0524 (inactive) | 0.373 (inactive) | 1.17 (inactive) | -0.594 (inactive) | 0.14 (inactive) | 0.122 (inactive) | 0.335 | -0.031 | 0.661 (inactive) | 0.362 | -0.887 | -6.82 (inactive) | -0.274 (inactive) | -0.217 (inactive)
13 | Cc1ccc(S[C@]2(C(=O)NCC(C)C)CC(=O)N(Cc3ccccc3Cl)[C@@H]2c2ccc(CO)cc2)cc1 | -0.0675 | -0.511 (inactive) | 0.196 (inactive) | -0.223 (inactive) | -0.205 (inactive) | 0.343 (inactive) | -0.115 (inactive) | -0.219 (inactive) | 0.405 | 0.012 | 0.0729 (inactive) | -0.313 | 0.423 | -2.53 (inactive) | 0.259 (inactive) | 0.658 (inactive)
14 | COc1ccc([Si](C)(C)[C@H]2[C@H](CC(=O)N(CCO)Cc3ccccc3)O[C@@]3(C(=O)N(Cc4cccc(N5CCC5=O)c4)c4ccccc43)[C@@H]2C)cc1 | -0.412 | -0.0113 (inactive) | -2.76 (inactive) | -1.19 (inactive) | 0.295 (inactive) | 1.17 (inactive) | 0.405 (inactive) | 0.169 (inactive) | -3.11 | 0.0259 | 0.0163 (inactive) | 0.281 | -2.84 | -2.16 (inactive) | -1.46 (inactive) | -1.2 (inactive)
15 | COC(=O)C(CC#Cc1ccc2c(c1)[C@]1(C(=O)N2)[C@H](c2ccc(OCCO)cc2)N2[C@H](c3ccccc3)[C@H](c3ccccc3)OC(=O)[C@H]2[C@@H]1C(=O)NC[C@H](O)c1ccccc1)C(=O)OC | 0.722 | 1.51 (inactive) | 0.343 (inactive) | 0.676 (inactive) | 1.05 (inactive) | 3.39 (inactive) | 0.602 (inactive) | 0.869 (inactive) | -0.47 | 0.104 | 1.14 (inactive) | 0.836 | -1.79 | -0.715 (inactive) | 0.0415 (inactive) | 0.364 (inactive)
16 | [N-]=[N+]=NCc1ccccc1[C@H]1OC(c2ccc(OCCCO)cc2)=N[C@@]1(CCS(=O)(=O)c1ccccc1)C(=O)N1CCOCC1 | -0.0894 | 0.798 (inactive) | -0.306 (inactive) | 0.274 (inactive) | 0.631 (inactive) | 0.686 (inactive) | 0.186 (inactive) | -0.109 (inactive) | -0.8 | -0.309 | 1.53 (inactive) | 0.768 | -2.22 | -3.2 (inactive) | -0.0312 (inactive) | 0.246 (inactive)
17 | COCCOC(=O)N1C(=O)[C@@]2(c3cc(C#CCC(C(=O)OC)C(=O)OC)ccc31)[C@H](c1ccc(O)cc1)N1[C@H](c3ccccc3)[C@H](c3ccccc3)OC(=O)[C@H]1[C@@H]2C(N)=O | -0.2 | -0.235 (inactive) | -0.0347 (inactive) | -0.181 (inactive) | 1.28 (inactive) | 0.332 (inactive) | -0.319 (inactive) | -0.586 (inactive) | -0.777 | 0.098 | 1.39 (inactive) | 0.619 | -0.486 | -3.8 (inactive) | 0.676 (inactive) | 0.98 (inactive)
18 | CC(C)(C)OC(=O)CC[C@]1(C(=O)N2CCCCC2)N=C(c2ccc(OCCCO)cc2)O[C@H]1c1ccccc1N=[N+]=[N-] | 0.188 | 0.367 (inactive) | -1.79 (inactive) | 0.107 (inactive) | 0.466 (inactive) | 1.01 (inactive) | 1.82 (inactive) | 1.04 (inactive) | -1.32 | -0.0304 | 0.282 (inactive) | 0.71 | -1.75 | -2.92 (inactive) | -0.0036 (inactive) | 0.212 (inactive)
